# In PubChem BioAssay (Tox21):
# Where “and” joins values, the source holds several entries; their conditions need not be identical. Identical values can stand only once. Records with an inconclusive call do not appear. Where a call stands in place of a potency, no number is given. Where a structure was tested more than once in an assay, its records may differ in their call. Calls of active or inactive are those of the source. The call rests on the fitted dose curve; in most records, active means well fitted cell-killing curve with a large enough effect in the repeat runs; inconclusive means weak or mixed curves, or effect the other way; inactive means no such curve, though single readings can be large or run the other way.
# Assay: qHTS assay to identify small molecule antagonists of the vitamin D receptor (VDR) signaling pathway - cell viability counter screen (AID 743225); further: nearly all actives have a fitted effect of over 50% in size
# Settings: VDR-bla HEK293T viability, CellTiter-Glo luminescence, 16 h; series mostly up to 61 µM
# From the text: U.S. Tox21 Program National Center for Advancing Translational Sciences [NCATS] NIH Chemical Genomics Center [NCGC] U.S. Environmental Protection Agency [EPA] National Institutes of Environmental Health Sciences [NIEHS] National Toxicology Program [NTP] U.S. Food and Drug Administration [FDA] Tox21 Assay Overview: The vitamin D receptor (VDR), a member of nuclear hormone receptor superfamily, plays a critical role in calcium homeostasis and bone metabolism. It is also involved in cell differentiation and growth, and thrombogenicity. To identify the compounds that inhibit VDR signaling, the VDR-UAS-bla HEK 293T cell line (Invitrogen, Carlsbad, CA, USA) containing a beta-lactamase reporter gene under the control of an upstream activator sequence (UAS) was used to screen the Tox21 10K compound library. The cytotoxicity of the Tox21 compound library against the VDR-bla cell line was tested in parallel by measuring the cell viability using CellTiter-Glo assay (Promega, Madison, WI) in the same wells.
# Tox21 Assay Protocol Summary: VDR-bla cells were dispensed at 2,000 cells/5 uL of assay medium per well into black wall/clear-bottom 1536-well plates using a Multidrop Combi (Thermo Fisher Scientific, Waltham, MA) dispenser. After the assay plates were incubated at a 37C and 5% CO2 for 4 h, 23 nL of compounds dissolved in DMSO, positive controls or DMSO only was transferred to the assay plate by a Pintool station (Kalypsys, San Diego, CA), followed by addition of 1 uL of 1-alpha, 25-Dihydroxy Vitamin D3 (3 nM, final concentration in the wells) using a Bioraptr Flying Reagent Dispenser (FRD) workstation (Beckman Coulter, Indianapolis, IN). The plates were incubated at 37C and 5% CO2 for 16 h, and then 1 uL of LiveBLAzerTM B/G FRET substrate was added using a Bioraptr FRD. The plates were incubated at room temperature for 2 h and fluorescence intensity was measured by an Envision plate reader (PerkinElmer, Shelton, CT). For cell viability readout that measures cytotoxicity, 3 ul/well of CellTiter-Glo reagent was added into the assay plates using a Bioraptr FRD. After 30 min incubation at room temperature, the luminescence intensity in the plates was measured using a ViewLux plate reader (PerkinElmer).
# Potency means the concentration at half of the fitted maximal effect.
row,SMILES,Potency
1,CCN(CC)CCOc1ccc(/C(=C(\Cl)c2ccccc2)c2ccccc2)cc1,22.3 µM (active) and 21.3 µM (active)
2,CC(C)(C)NCC(O)COc1ccccc1OCC1CCCO1 (stereo not given),inactive
3,CN(C)c1ccc2nc3ccc(=[N+](C)C)cc-3sc2c1,inactive and 21.9 µM (active)
4,CC(=O)O[C@]1(C(C)=O)CC[C@H]2[C@@H]3C[C@H](C)C4=CC(=O)CC[C@]4(C)[C@H]3CC[C@@]21C,inactive
5,O=C(O[C@@H]1Cc2c(O)cc(O)cc2O[C@@H]1c1cc(O)c(O)c(O)c1)c1cc(O)c(O)c(O)c1,inactive
6,CC(=O)OCCOCCOCCOC(C)=O,inactive
7,O=C(Cl)c1cccc(C(=O)Cl)c1,inactive
8,CCN(CC)C(=O)Nc1ccc(OCC(O)CNC(C)(C)C)c(C(C)=O)c1 (stereo not given),inactive
9,CC(C)(O)CCC(C)(C)O,inactive
10,CC(C)CCOC(=O)c1ccc(N(C)C)cc1,inactive
11,C/C=C/c1ccc(OCC)c(O)c1,inactive
12,CCCCCCCCCCCCc1ccccc1O,17.2 µM (active) and 21.9 µM (active)
13,CC(=O)CC(=O)Nc1ccc2[nH]c(=O)[nH]c2c1,inactive
14,CCC[C@H](N[C@@H](C)C(=O)N1[C@H](C(=O)O)C[C@@H]2CCCC[C@@H]21)C(=O)OCC,inactive
15,O=C(O)c1cn(-c2ccc(F)cc2)c2cc(N3CCNCC3)c(F)cc2c1=O,inactive
16,O=C1Nc2ccccc2C1(c1ccc(O)cc1)c1ccc(O)cc1,inactive
17,CCC(=O)/C=C/C1C(C)=CCCC1(C)C (stereo not given),inactive
18,CC1COc2c(N3CCN(C)CC3)c(F)cc3c(=O)c(C(=O)O)cn1c23 (stereo not given),inactive
19,CCC(CO)(CO)COCC(CC)(CO)CO,inactive
20,O=C(O)c1cccc(C(=O)O)c1,inactive

row,SMILES,Potency
1,CCCNC(C)C(=O)Nc1ccccc1C (stereo not given),inactive
2,CCCCCC(=O)O[C@]1(C(C)=O)CC[C@H]2[C@@H]3CCC4=CC(=O)CC[C@]4(C)[C@H]3CC[C@@]21C,43.4 µM (active) and 23.9 µM (active)
3,Cc1cc(OCCOCC[N+](C)(C)Cc2ccccc2)ccc1C(C)(C)CC(C)(C)C,13.7 µM (active) and 19 µM (active)
4,CCCOC(=O)c1cc(O)c(O)c(O)c1,inactive
5,Oc1c(Cl)cc(Cl)cc1Sc1cc(Cl)cc(Cl)c1O,24.6 µM (active) and 55.9 µM (active) and 43.6 µM (active)
6,Cc1scc2c1N(C(=O)CN1CCN(C)CC1)c1ccccc1NC2=O,inactive
7,O=C(O)CCc1ccccc1,inactive
8,c1cc(C(c2ccc(OCC3CO3)cc2)C(c2ccc(OCC3CO3)cc2)c2ccc(OCC3CO3)cc2)ccc1OCC1CO1 (stereo not given),inactive
9,Cc1cccc2n[nH]nc12,inactive
10,c1cnc2cc3c(cc2n1)C1CNCC3C1,inactive
11,Oc1c(Cl)cc(Cl)c(Cl)c1Cc1c(O)c(Cl)cc(Cl)c1Cl,54.8 µM (active) and 27.5 µM (active) and 9.52 µM (active)
12,Cc1ccc(-c2cc(C(F)(F)F)nn2-c2ccc(S(N)(=O)=O)cc2)cc1,48.8 µM (active)
13,CCCCCCCCCCCC[N+](C)(C)C,54.9 µM (active)
14,O=Cc1ccc(Cl)cc1,inactive
15,C1COC(NC(C2CC2)C2CC2)=N1,inactive
16,O=c1n(CC2CO2)c(=O)n(CC2CO2)c(=O)n1CC1CO1 (stereo not given),inactive
17,Cc1c(O)cccc1C(=O)N[C@@H](CSc1ccccc1)[C@H](O)CN1C[C@H]2CCCC[C@H]2C[C@H]1C(=O)NC(C)(C)C,23.9 µM (active) and 21.3 µM (active)
18,CC1COC(=O)O1 (stereo not given),inactive
19,CC(C)CCCCCCc1ccc(O)cc1,31.4 µM (active) and 38.9 µM (active)
20,CN1C(=O)c2ccc([N+](=O)[O-])cc2C1=O,inactive
